# MmCpn inh – Inhibitors of TCP-1 ring complex (TRiC) of Methanococcus maripaludis (MmCpn): qHTS; Chaperonin Mm-Cpn (Methanococcus maripaludis); hit rate 0.031% among 330,000; AID 504842, 2011; purified Mm-Cpn ATPase, ADP Transcreener TR-FRET; Potency, µM (highest dose often 76.9 µM), actives largely listed as inhibitors; note: nearly all actives have a fitted effect of over 80% in size
#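 Reaction buffer contained 30 mM Tris pH 7.4, 100 mM KCl, 5 mM MgCl2 and 1 mM DTT. Mm-CPN (25 nM final) hydrolysed 10 uM ATP over 30 min at 37°C; ADP was read by HTRF.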
# ClpP mod – qHTS Assay for Activators of ClpP; ATP-dependent Clp protease proteolytic subunit (Bacillus subtilis (strain 168)), P80244; purified B. subtilis ClpP, FRET peptide cleavage, 20 min; Potency, µM (top dose mostly 57.5 µM); hit rate 1.9% among 340,000; AID 651965, 2013; active = well fitted falling curve with a large enough effect; inconclusive = small, poorly fitted or top-dose-only effect; inactive = no such curve, though single readings can be large or run the other way; note: the source files actives as falling curves though it sought activators and does not explain the sign; nearly all actives have a fitted effect of over 65% in size
# Target sequence (P80244 whole entry, looked up): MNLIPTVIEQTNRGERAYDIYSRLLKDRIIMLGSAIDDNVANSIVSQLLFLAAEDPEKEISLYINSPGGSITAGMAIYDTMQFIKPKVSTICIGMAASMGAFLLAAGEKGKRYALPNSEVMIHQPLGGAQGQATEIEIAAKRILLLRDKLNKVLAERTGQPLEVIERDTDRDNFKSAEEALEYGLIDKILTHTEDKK
#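 Buffer: 100 mM Tris/HCl pH8, 100 mM KCl, 0.05% low protease BSA, 2.5% glycerol, 0.01% Tween-20. ClpP 10 microg/mL final; 20 min RT; delta FRET normalized to ADEP and DMSO controls.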
# TDP43 rescue – qHTS of TDP-43 Inhibitors. TDP-43 expressing yeast growth rescue, BacTiter-Glo, 24 h. Potency, µM (top dose mostly 46.1 µM), actives largely listed as activators. hit rate 1.8% among 410,000. AID 652104, 2013; note: nearly all actives have a fitted effect of over 50% in size
#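 Growth rescue of TDP-43-toxic yeast measured as ATP luminescence (BacTiter-Glo). Cells grown to mid-log in raffinose, induced in galactose at OD600=0.02, exposed to compound 24 hr at 30 deg C.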
# Abeta rescue – qHTS for compounds that reverse cellular toxicity of Amyloid beta (A-beta) peptide in yeast: Primary Screen. yeast expressing A-beta42, growth rescue, OD600, 48 h; response scale: 0% DMSO, 100% iron-clioquinol control. AID 1347071, 2019. Potency, µM (highest dose often 46.1 µM), actives largely listed as activators. hit rate 0.063% among 410,000; note: nearly all actives have a fitted effect of over 55% in size
#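 Yeast A-beta toxicity model in growth medium with pinned compounds, 48 h at 30 C; growth read as absorbance at 600 nm. Normalized to FeCl3/clioquinol equimolar mix (positive) and DMSO (negative).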
# aSyn rescue – qHTS of alpha-syn Inhibitors | Yeast expressing alpha-synuclein, growth rescue, BacTiter-Glo, 24 h | Potency, µM (titrated, usually from 46.1 µM), hits mostly activators | hit rate 0.14% among 370,000 | AID 652106, 2013; note: nearly all actives have a fitted effect of over 65% in size
#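 Readout is rescue of growth in alpha-synuclein-expressing yeast, so inhibitors of toxicity appear as activators. Growth after 24 hr at 30 deg C in galactose medium is quantified by luminescence.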
# FUS suppressor – qHTS for Suppressors of FUS Proteinopathy: Primary screen using FUS-linked yeast assay. S. cerevisiae FUS-expressing, growth rescue, OD600, 24 h. Potency, µM (series often up to 76.6 µM), actives largely listed as activators. hit rate 0.24% among 390,000; note: nearly all actives have a fitted effect of over 55% in size
#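 Steps: raffinose overnight preculture; dilution to OD 0.005 in 2% galactose minimal medium; compound addition (concentration series); 24hr at 30C, 99% humidity; absorbance read at 600 nm.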
# A number is an active result; – = inactive; ? = inconclusive; · = not tested or not shown; [ ] = another dose, or the depositor's remark. Shown are actives, neighbours in structure and some others; about 3.6% of the full set was active somewhere. Unless noted, calls come from the whole dose curve; as a rule, active = well fitted curve in the direction sought with a large enough effect; inconclusive = small, poorly fitted or top-dose-only effect, or another doubt; inactive = no such curve, though single readings can be large; an effect the other way counts as inactive or inconclusive.
SMILES,MmCpn inh,ClpP mod,TDP43 rescue,Abeta rescue,aSyn rescue,FUS suppressor
CCS(=O)(=O)Nc1cc(-c2cn3ccc(C)cc3n2)ccc1C,·,–,–,–,·,–
NC(=O)C1CCN(c2nc(-c3ccc(N4CCCCC4)nc3)cs2)CC1,–,·,·,·,·,·
Cc1ccc(S(=O)(=O)c2c(N)n(CC3CCOC3)c3nc4ccccc4nc23)cc1 (centres undefined),–,13µM,–,–,–,?
CN(C)c1ccc(C(=O)Oc2cc(O/N=[N+](\[O-])N(C)C)c([N+](=O)[O-])cc2[N+](=O)[O-])cc1,·,·,·,·,–,·
CCOC(=O)C1CCN(S(=O)(=O)c2cc(-c3cc(C)no3)ccc2C)CC1,·,–,–,–,·,–
Cc1nc2nc(SCC(=O)NCCc3ccc(Cl)cc3)nn2c(C)c1Cc1ccccc1Cl,·,–,?,–,·,?
C(=Nc1cnc2ccccc2c1)c1cccnc1,·,–,·,·,–,·
O=C(CSc1nc2ccccc2[nH]1)c1ccccc1F,–,·,–,–,–,–
COc1ccc(/C=C(\C#N)C(=O)N2CCOCC2)cc1Br,–,25.1µM,–,–,–,·
O=C(Nc1cccc2ccccc12)N1CC=CCC1,–,28µM,–,–,–,–
CCOc1cc2ccccc2cc1C(=O)OCC(=O)Nc1ccc(Br)cc1,·,–,·,·,–,·
COc1ccc(/C=N/NC(=O)c2ccccc2OC)cc1COc1ccc(C)cc1,–,25µM,–,–,–,–
Clc1ccc(Oc2nnnn2-c2ccccc2)cc1,–,–,11µM,–,–,–
O=c1oc2cc(O)ccc2c2c1CCCC2,–,–,13µM,–,–,–
CC(Oc1ccc(C(C)(C)C)cc1)c1ccnc2nc(/N=C/N(C)C)nn12 (centres undefined),–,28µM,–,–,–,–
CCc1ccccc1N1C(=O)N(Cc2cc(=O)n3ccccc3n2)c2ccccc2S1(=O)=O,·,–,11µM,–,·,32µM
O=C(NCc1ccccc1Cl)c1cc2cccc3c2n1CCS3,·,28µM,–,–,·,–
Cc1c(C2(O)CCCCC2)[nH]c2cc(C(F)(F)F)ccc12,–,–,6.3µM,–,–,–
O=C(N/N=C/c1cccc(Oc2ccccc2)c1)c1ccncc1,–,·,13µM,–,–,–
CCOc1ccc(S(=O)(=O)NCc2ccc(Cl)cc2)c2cccnc12,–,15.8µM,–,–,–,–
O=S(=O)(Nc1cccc(C(F)(F)F)c1)c1ccc(-c2cnc(C3CC3)o2)cc1,·,–,25.1µM,–,·,–
Cc1ccccc1Cn1c(CN2CCC(C(=O)NCc3cccnc3)CC2)cc2ccccc21,·,–,–,–,·,–
Cc1ccc(S(=O)(=O)Nc2ccc(Nc3nccn4c(-c5cccc(OC(F)(F)F)c5)cnc34)cc2)cc1,·,32µM,–,–,–,?
COc1ccc(CCNC(=O)Cn2c(C)c3cnn(-c4ccccc4)c(=O)c3c2C)cc1OC,·,–,–,–,·,–
CCN1CCN(S(=O)(=O)c2ccc(Cl)c(C(=O)NC(C)c3ccccc3Cl)c2)CC1 (centres undefined),–,35µM,–,–,–,–
SMILES,MmCpn inh,ClpP mod,TDP43 rescue,Abeta rescue,aSyn rescue,FUS suppressor
CCOC(=O)N1CCN(C(=S)Nc2ccc3nc(N4CCN(CC)CC4)cc(C)c3c2)CC1,–,16µM,–,–,–,·
CCCCn1c(SCC(=O)NCc2ccc(C)cc2)nc2c(sc3ccccc32)c1=O,·,–,–,–,·,–
Cc1c(O)ccc2c3c(c(=O)oc12)CCC(C)C3 (centres undefined),–,25µM,–,–,–,–
COc1cc2[nH]c(=O)n(CCCCCC(=O)N3CC=C(c4ccccc4)CC3)c(=O)c2cc1OC,–,18µM,–,–,–,–
O=C(NCc1cccc(Cl)c1)c1cc(COc2ccc3ncccc3c2)on1,–,·,14.1µM,–,–,–
Cc1cc2c(c(=O)n1C)C(Cc1ccccc1)C(C#N)=C(N)O2 (centres undefined),–,28.2µM,–,–,–,–
O=C(Cn1ncc2c3ccccc3n(Cc3ccc(Cl)cc3)c2c1=O)NCc1cccs1,·,–,–[9.22 µM],–,·,–
N/C(=N\OC(=O)c1ccc(Cl)c(Cl)c1)c1cccc(CSc2ccccn2)c1,–,–,11µM,–,–,–
COc1ccc(-c2nc(Cn3c(SCc4cccc(F)c4)nc4cccnc43)c(C)o2)cc1,·,–,20µM,–,·,?
O=C(CSc1ccccc1Cl)N1CCC(c2nc3ccccc3s2)CC1,–,–,?,–,?,–
COc1ccc(OC)c(NC(=O)c2cc(-c3ccc(Cl)s3)nc3ccccc23)c1,·,?,–,–,·,–
O=C(c1cccc(F)c1)N1CCC(N2CCOCC2)CC1,–,14µM,–,–,–,–
CCOC(=O)C1CCCN(S(=O)(=O)c2ccc(Cl)nc2)C1 (centres undefined),–,22µM,–,–,–,–
Clc1ccc(-c2cc3ncc4c(n3n2)-c2ccccc2OC4)cc1,·,–,–,–,·,–
Cc1c(NC(=O)c2cccs2)cccc1-c1nc2cc(Cl)ccc2o1,·,?,?,–,·,–
CCOc1ccc(-n2c(=O)c3sc4ccccc4c3n(Cc3ccc(F)cc3)c2=O)cc1,·,–,–,–,·,–
Cc1ccc2c(ccc[n+]2CC(=O)c2ccccc2)c1,?,17.8µM,–,–,–,·
COc1cc(C(=O)Nc2cc(C)ccc2C)ccc1OCc1c(C)noc1C,–,·,–,–,–,–
COc1ccc(OC)c(NC(=O)CSCc2cnn(-c3ccccc3)c2-n2cccc2)c1,–,32µM,?,–,?,–
CC1=C(C(=O)Nc2cccnc2)C(c2ccccc2)n2nc(-c3ccc(O)cc3)nc2N1 (centres undefined),·,–,?,–,·,–
COc1ccc(CC(=O)NO)cc1OC,·,–,·,·,–,·
COc1cc(C=O)cc(OC)c1[N+](=O)[O-],·,–,·,·,·,·
O=C1NN=C(c2ccc(Br)cc2)CC1c1ccc(Cl)cc1 (centres undefined),–,·,?,–,–,–
CN=C(Nc1cccc(Cl)c1)SC1CC(=O)N(c2ccc(OC)cc2)C1=O (centres undefined),–,·,–[9.22 µM],8.9µM,?,–
Oc1ccc(/C=N/Nc2ccc(C(F)(F)F)cn2)cc1,–,–,10µM,?,–,–

# High-throughput results: PubChem BioAssay, National Center for Advancing Translational Sciences (NCATS)
